Screening data deposited in PubChem by National Center for Advancing Translational Sciences (NCATS).
ALDH1A1 inh = inhibitors of human aldehyde dehydrogenase 1A1; 7.3% of 220,000 active; Potency, µM (top dose mostly 75.3 µM), most hits filed as inhibitors; AID 1030; Purified ALDH1A1, NADH fluorescence, propionaldehyde substrate; P00352; active means well fitted inhibition curve with a large enough effect, not every such curve was filed as active; inconclusive means small, poorly fitted or top-dose-only effect, or another doubt; inactive means no such curve, though single readings can be large or run the other way
Tau fibril FP = inhibitors of human tau fibril formation; P10636; K18 P301L tau heparin fibrillization, Alexa594 FP, 6 h; Potency, µM (series often up to 57.7 µM), most hits filed as inhibitors; 0.39% of 280,000 active; further: nearly all actives have a fitted effect of over 55% in size
Target sequence (P10636 561-689 P618L limits assumed): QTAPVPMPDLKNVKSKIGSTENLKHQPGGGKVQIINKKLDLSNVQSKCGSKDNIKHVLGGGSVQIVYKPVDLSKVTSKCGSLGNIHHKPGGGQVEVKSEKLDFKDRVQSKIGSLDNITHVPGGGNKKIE
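Quantitative HTS format: compounds meet 15 uM recombinant K18 P301L tau and Alexa 594-tau tracer in 100 mM sodium acetate pH 7; 20 uM heparin triggers fibrillization at 37 C over 6 hr; FP gives the signal.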
HPGD block = inhibitors of human 15-hydroxyprostaglandin dehydrogenase (HPGD) | purified HPGD, NADH fluorescence kinetic, PGE2 substrate | Potency, µM, usual class: inhibitors | 4.3% of 150,000 active | P15428; active means well fitted inhibition curve with a large enough effect, not every such curve was filed as active; inconclusive means small, poorly fitted or top-dose-only effect, or another doubt; inactive means no such curve, though single readings can be large or run the other way
Target sequence (P15428 whole entry, looked up): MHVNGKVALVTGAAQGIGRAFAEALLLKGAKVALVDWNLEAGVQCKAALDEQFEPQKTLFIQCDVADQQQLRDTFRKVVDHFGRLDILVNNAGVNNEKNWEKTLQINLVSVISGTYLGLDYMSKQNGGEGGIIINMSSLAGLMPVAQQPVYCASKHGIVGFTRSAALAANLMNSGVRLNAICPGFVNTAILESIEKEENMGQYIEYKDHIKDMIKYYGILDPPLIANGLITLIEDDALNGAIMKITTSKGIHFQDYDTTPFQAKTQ
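NADH formation kinetics: reaction with 30 uM PGE2 and 1 mM NAD+ (final), 20 nM enzyme, Tris-HCl pH 8 with Tween 20, after 15 min compound preincubation at room temperature. Fluorescence change, last versus first of five reads.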
JMJD2E inh = JMJD2E (human) inhibition. B2RXH2. JMJD2E catalytic domain, FDH-coupled NADH fluorescence (FDH is formaldehyde dehydrogenase). Potency, µM (series often up to 57.1 µM), usual class: inhibitors. 1.6% of 230,000 active; active means well fitted inhibition curve with a large enough effect, not every such curve was filed as active; inconclusive means small, poorly fitted or top-dose-only effect, or another doubt; inactive means no such curve, though single readings can be large or run the other way; further: nearly all actives have a fitted effect of over 50% in size
Tau ThT inhib = blocks human tau fibril formation measured by thioflavin T; recombinant tau K18 P301L, heparin-induced fibrillization, ThT fluorescence; Potency, µM (highest dose often 57.4 µM), actives largely listed as inhibitors; 2.1% of 270,000 active; further: nearly all actives have a fitted effect of over 55% in size
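ThT emission at 510 nm, taken 1 hr after adding 30 uM dye, quantifies aggregates formed when 20 uM heparin acts on human tau K18 P301L for 6 hr at 37 C.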
Tau fluor counter = counter-screen for tau fibril formation inhibitors; 0.93% of 280,000 active; tau K18 P301L Alexa594 fluorescence, heparin fibrillization; AID 1463; Potency, µM (titrated, usually from 57.7 µM); further: nearly all actives have a fitted effect of over 55% in size
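Human tau K18 P301L (15 uM unlabeled, 0.24 uM Alexa 594-labeled) in 100 mM sodium acetate pH 7 with 20 uM heparin, 6 hr at 37 C. ThT 30 uM added, 1 hr ambient; Alexa 594 FP and total fluorescence read at 555/632 nm.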
Of the large screens only hits and unclear results are named; the others gave an inactive call; ! = not confirmed by another sample; [ ] = another dose, or the depositor's remark. Hits are enriched below; roughly 9.9% of the tested compounds scored in any of these assays. Unless noted, the call rests on the fitted dose curve; in most records, active means well fitted curve in the direction sought with a large enough effect; inconclusive means small, poorly fitted or top-dose-only effect, or another doubt; inactive means no such curve, though single readings can be large; an effect the other way counts as inactive or inconclusive.

CCOC(=O)c1[nH]c(C)c(CCC(=O)Nc2ccccc2OCC)c1C	none (no result: ALDH1A1 inh, HPGD block, JMJD2E inh)
Cc1cc(C)cc(-n2ccn(Cc3ccccc3C)c(=O)c2=O)c1	none (no result: ALDH1A1 inh, HPGD block, JMJD2E inh)
Cc1ccc(C2NC(=O)NC(O)(C(F)(F)F)C2C(=O)c2ccccc2)o1 (centres undefined)	ALDH1A1 inh 8.9µM
O=[N+]([O-])c1ccc(N=NN(CCO)CCO)cc1	ALDH1A1 inh inconclusive, Tau ThT inhib inconclusive
CCOc1cc([N+](=O)[O-])cc(/C=C2/NC(=O)N(Cc3ccccc3F)C2=O)c1O	ALDH1A1 inh 2.24µM, Tau ThT inhib 14.1µM, Tau fluor counter inconclusive (no result: HPGD block)
Oc1ccc(Cl)cc1/C=C/c1ccc2cccc(O)c2n1	Tau fibril FP inconclusive, Tau ThT inhib inconclusive, Tau fluor counter 25µM[quencher] (no result: HPGD block)
O=[N+]([O-])c1ccc(CSCc2ccc(Cl)cc2)cc1	none (no result: Tau fibril FP, JMJD2E inh, Tau ThT inhib, Tau fluor counter)
COC(=O)CCCC1=CC2=CC(=O)C(C)(OC(=O)c3cccs3)C(=O)C2=CN1Cc1ccc2c(c1)OCO2 (centres undefined)	Tau fibril FP inconclusive, JMJD2E inh inconclusive, Tau ThT inhib 13µM!
O=C(Nc1ccccc1)c1nnsc1S(=O)c1ccc(Cl)cc1 (centres undefined)	ALDH1A1 inh 1.78µM, HPGD block 7.94µM
CN1C(=O)/C(=C/c2coc3ccc(O)cc3c2=O)SC1=S	Tau ThT inhib inconclusive (no result: HPGD block)
COC(=O)c1ccccc1NC(=O)C1CC(=O)N(c2ccc(C)c(C)c2)C1 (centres undefined)	ALDH1A1 inh 18µM
O=C(NCC1CCCO1)c1ccc(COc2ccc(F)cc2)o1 (centres undefined)	ALDH1A1 inh 10µM, HPGD block 25µM
C=CCOC(=O)c1cc(-c2ccc(/C=C3\C(=O)NC(=O)C(C#N)=C3C)o2)ccc1Cl	ALDH1A1 inh 10µM, HPGD block 15.8µM, JMJD2E inh inconclusive, Tau ThT inhib inconclusive, Tau fluor counter inconclusive
CCc1c(O)nc(SCc2nc3ccccc3c(=O)[nH]2)[nH]c1=O	Tau ThT inhib inconclusive (no result: HPGD block)
CCc1cc(=O)oc2cc(OCc3nn[nH]n3)ccc12	ALDH1A1 inh inconclusive, HPGD block inconclusive, JMJD2E inh 20µM
O=C(c1ccncc1)c1ccc(NS(=O)(=O)c2ccc(Br)s2)cc1	HPGD block 28.2µM
CC(C)CN(CC(C)C)CC(O)COc1ccc([N+](=O)[O-])cc1 (centres undefined)	none
CNC(=O)c1cc2cccc(OC)c2oc1=O	none
O=C(c1ccc(Cl)cc1)N1CCC(c2ccncc2)CC1	none (no result: ALDH1A1 inh, HPGD block, JMJD2E inh)
Cc1cccc(NC(=S)NCC23C=CC(O2)C2C(=O)N(c4ccc(Cl)cc4)C(=O)C23)c1 (centres undefined)	ALDH1A1 inh 1.4µM
C[C@@H](C(=O)Nc1ccc2ccccc2c1)[C@@H]1C[C@@]1(C)[C@@H](NC(=O)c1cnccn1)c1ccccc1	Tau fibril FP inconclusive, HPGD block inconclusive, Tau fluor counter inconclusive
COc1ccc(-c2cn3nc(N4CCCC(C(=O)Nc5ccccc5OC)C4)sc3n2)cc1 (centres undefined)	Tau ThT inhib inconclusive, Tau fluor counter inconclusive (no result: ALDH1A1 inh, HPGD block, JMJD2E inh)
OC[C@H]1O[C@@H](n2cnc3c(NCc4ccccc4)ncnc32)[C@H](O)[C@@H]1O	none
CCNCc1ccccc1OCc1ccccc1	none (no result: HPGD block)
Cc1ccc(-c2csc(=S)[nH]2)cc1	ALDH1A1 inh 14µM, Tau ThT inhib inconclusive (no result: HPGD block)
CC(C)CCNC(=O)c1ccc2c(c1)N(Cc1cccc(Cl)c1)C(=O)c1ccccc1S2	none (no result: ALDH1A1 inh, HPGD block, JMJD2E inh)
Cc1ccc(S(=O)(=O)NC(C)CCc2ccccc2)cc1 (centres undefined)	ALDH1A1 inh 25µM
C=CCn1c(N/N=C/c2ccc(O)cc2)nc2ccccc2c1=O	ALDH1A1 inh inconclusive, Tau fibril FP inconclusive, Tau fluor counter 16µM[quencher] (no result: HPGD block)
O=C(CCCn1c(SCc2cccc(F)c2)nc2ccccc2c1=O)NCC1CCCO1 (centres undefined)	ALDH1A1 inh 16µM (no result: HPGD block)
CC(C)(C)NC(=O)c1oc2ccccc2c1NC(=O)c1ccc(F)cc1	none (no result: ALDH1A1 inh, HPGD block, JMJD2E inh)
CCN(CC)S(=O)(=O)c1cc(NS(=O)(=O)c2cccc(Cl)c2)ccc1C	ALDH1A1 inh 18µM
NNC(=O)C=C1CCN(c2ncc(C(F)(F)F)cc2Cl)CC1	ALDH1A1 inh 15.8µM, JMJD2E inh inconclusive
CC(=O)c1cc(F)c(N2CCN(C(=O)C(C)(C)C)CC2)cc1C	ALDH1A1 inh 15.8µM
CN1C=CC=C/C1=C1\SC(=S)N(c2ccccc2)C1=O	ALDH1A1 inh 11.2µM, Tau ThT inhib inconclusive
